Over roughly 16,000 sequences, “rpm ratio (pull-down/input)” has its median near 0.94; the highest 2% begin near 1.7. For the sample, the highest values were picked, then their nearest neighbours and some sequences at random.

The assay deals with T1, MBP-FoxP1dN (Mus musculus, UniProt P58462 326-579).
T1 sequence: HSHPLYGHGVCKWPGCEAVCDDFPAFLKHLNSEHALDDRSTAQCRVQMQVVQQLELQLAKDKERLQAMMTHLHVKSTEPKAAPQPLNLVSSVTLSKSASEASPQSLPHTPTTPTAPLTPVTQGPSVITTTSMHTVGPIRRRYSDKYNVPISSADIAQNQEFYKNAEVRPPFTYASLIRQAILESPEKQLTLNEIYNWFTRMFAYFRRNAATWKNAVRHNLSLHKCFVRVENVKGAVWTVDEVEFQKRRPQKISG
Nature of the assay: PD-seq (MBP pull-down with sequencing); 20 mM Tris-HCl pH 7.5, 100 mM NaCl, 1.5 mM MgCl2, 0.4 uM protein, 0.1 uM dsDNA library, 30 min, room temperature, amylose pull-down; high values mean tight binding. Particulars: protein: recombinant; tags: His6-MBP; chain copies: 2; dsDNA, one strand shown. Summed up:
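A fragment of mouse FoxP3 or FoxP1 without its N-terminus, carrying a His6-MBP tag and produced in E. coli, was combined at 0.4 µM with a 0.1 µM degenerate double-stranded DNA library filled in with Klenow. The mixture sat for 30 min at room temperature in Tris pH 7.5 buffer containing NaCl and MgCl2. Protein–DNA complexes were captured on amylose resin, washed three times, and the DNA was freed with proteinase K, barcoded by PCR and sequenced on Illumina. Binding is expressed as reads-per-million enrichment of pull-down over input, with replicates pooled.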
On to “GATGATTGTTCTCCCAGCTGATGAATTTTAGTTATCGAGTAAACAAATTTTCCTAATCTTTCTGTTCAAGCGCCATCTAC”, for which the binding signal is 1.18 RPM ratio (pull-down/input). As for “GATGATTGTTCTCCCAGCTGATGAATTGCATTCATCGAGTAAACAAATTTTCCTAATCTTTCTGTTCAAGCGCCATCTAC”, the binding signal was 1.46 RPM ratio (pull-down/input).

“GATGATTGTTCTCCCAGCTGATGAATTCTGTACCTCGAGTAAACAAATTTTCCTAATCTTTCTGTTCAAGCGCCATCTAC”: the binding signal was 0.846 RPM ratio (pull-down/input).

Consider “GATGATTGTTCTCCCAGCTGATGAATTGGTTGTATCGAGTAAACAAATTTTCCTAATCTTTCTGTTCAAGCGCCATCTAC”, for which the binding signal is 1.3 RPM ratio (pull-down/input). Then “GATGATTGTTCTCCCAGCTGATGAATTTTTTGATTCGAGTAAACAAATTTTCCTAATCTTTCTGTTCAAGCGCCATCTAC”, with 1.02 RPM ratio (pull-down/input). “GATGATTGTTCTCCCAGCTGATGAATTTGGTGTGTCGAGTAAACAAATTTTCCTAATCTTTCTGTTCAAGCGCCATCTAC”: the binding signal was 1 RPM ratio (pull-down/input). Regarding “GATGATTGTTCTCCCAGCTGATGAATTGGTGTGGTCGAGTAAACAAATTTTCCTAATCTTTCTGTTCAAGCGCCATCTAC”, the binding signal was 1.04 RPM ratio (pull-down/input). Then “GATGATTGTTCTCCCAGCTGATGAATTTTATTTTTCGAGTAAACAAATTTTCCTAATCTTTCTGTTCAAGCGCCATCTAC”, with 1.96 RPM ratio (pull-down/input); and “GATGATTGTTCTCCCAGCTGATGAATTTATTGTGTCGAGTAAACAAATTTTCCTAATCTTTCTGTTCAAGCGCCATCTAC”, with 1.88 RPM ratio (pull-down/input); and “GATGATTGTTCTCCCAGCTGATGAATTCTCTCGCTCGAGTAAACAAATTTTCCTAATCTTTCTGTTCAAGCGCCATCTAC”, with 0.825 RPM ratio (pull-down/input). Consider “GATGATTGTTCTCCCAGCTGATGAATTGTCGCTGTCGAGTAAACAAATTTTCCTAATCTTTCTGTTCAAGCGCCATCTAC”, for which the binding signal was 1.02 RPM ratio (pull-down/input).

For the sequence “GATGATTGTTCTCCCAGCTGATGAATTAGTAACATCGAGTAAACAAATTTTCCTAATCTTTCTGTTCAAGCGCCATCTAC”, the binding signal was 1.45 RPM ratio (pull-down/input). For “GATGATTGTTCTCCCAGCTGATGAATTTGTAGTATCGAGTAAACAAATTTTCCTAATCTTTCTGTTCAAGCGCCATCTAC”, the binding signal was 1.47 RPM ratio (pull-down/input). In the case of “GATGATTGTTCTCCCAGCTGATGAATTTTATGTTTCGAGTAAACAAATTTTCCTAATCTTTCTGTTCAAGCGCCATCTAC” it was 1.19 RPM ratio (pull-down/input); in that of “GATGATTGTTCTCCCAGCTGATGAATTGTTATTTTCGAGTAAACAAATTTTCCTAATCTTTCTGTTCAAGCGCCATCTAC”, 3.47 RPM ratio (pull-down/input). In the case of “GATGATTGTTCTCCCAGCTGATGAATTCCTGTATTCGAGTAAACAAATTTTCCTAATCTTTCTGTTCAAGCGCCATCTAC” it was 1.3 RPM ratio (pull-down/input); in that of “GATGATTGTTCTCCCAGCTGATGAATTTCTATTGTCGAGTAAACAAATTTTCCTAATCTTTCTGTTCAAGCGCCATCTAC”, 1.91 RPM ratio (pull-down/input); in that of “GATGATTGTTCTCCCAGCTGATGAATTCAGTCGTTCGAGTAAACAAATTTTCCTAATCTTTCTGTTCAAGCGCCATCTAC”, 0.873 RPM ratio (pull-down/input).

Take “GATGATTGTTCTCCCAGCTGATGAATTCTGGGCTTCGAGTAAACAAATTTTCCTAATCTTTCTGTTCAAGCGCCATCTAC”: the binding signal is 0.843 RPM ratio (pull-down/input). Then “GATGATTGTTCTCCCAGCTGATGAATTCCCTTTCTCGAGTAAACAAATTTTCCTAATCTTTCTGTTCAAGCGCCATCTAC”, with 0.783 RPM ratio (pull-down/input). In the case of “GATGATTGTTCTCCCAGCTGATGAATTTCCGAAGTCGAGTAAACAAATTTTCCTAATCTTTCTGTTCAAGCGCCATCTAC”, the binding signal was 0.787 RPM ratio (pull-down/input). Regarding “GATGATTGTTCTCCCAGCTGATGAATTAATTCCTTCGAGTAAACAAATTTTCCTAATCTTTCTGTTCAAGCGCCATCTAC”, the binding signal is 0.955 RPM ratio (pull-down/input). In the case of “GATGATTGTTCTCCCAGCTGATGAATTACTAATTTCGAGTAAACAAATTTTCCTAATCTTTCTGTTCAAGCGCCATCTAC” it was 1.25 RPM ratio (pull-down/input). Then “GATGATTGTTCTCCCAGCTGATGAATTTATTTGTTCGAGTAAACAAATTTTCCTAATCTTTCTGTTCAAGCGCCATCTAC”, with 2.15 RPM ratio (pull-down/input); and “GATGATTGTTCTCCCAGCTGATGAATTTTTGAGATCGAGTAAACAAATTTTCCTAATCTTTCTGTTCAAGCGCCATCTAC”, with 0.928 RPM ratio (pull-down/input). In the case of “GATGATTGTTCTCCCAGCTGATGAATTTGCTATGTCGAGTAAACAAATTTTCCTAATCTTTCTGTTCAAGCGCCATCTAC” it was 1.06 RPM ratio (pull-down/input); in that of “GATGATTGTTCTCCCAGCTGATGAATTTCATCTATCGAGTAAACAAATTTTCCTAATCTTTCTGTTCAAGCGCCATCTAC”, 0.877 RPM ratio (pull-down/input); in that of “GATGATTGTTCTCCCAGCTGATGAATTTTCATATTCGAGTAAACAAATTTTCCTAATCTTTCTGTTCAAGCGCCATCTAC”, 1.06 RPM ratio (pull-down/input). “GATGATTGTTCTCCCAGCTGATGAATTACAATTGTCGAGTAAACAAATTTTCCTAATCTTTCTGTTCAAGCGCCATCTAC”: the binding signal was 1.4 RPM ratio (pull-down/input).

For “GATGATTGTTCTCCCAGCTGATGAATTTGTGTTATCGAGTAAACAAATTTTCCTAATCTTTCTGTTCAAGCGCCATCTAC”, the binding signal is 2.08 RPM ratio (pull-down/input).

Turning to “GATGATTGTTCTCCCAGCTGATGAATTTGATCCATCGAGTAAACAAATTTTCCTAATCTTTCTGTTCAAGCGCCATCTAC”, the binding signal was 0.928 RPM ratio (pull-down/input). In the case of “GATGATTGTTCTCCCAGCTGATGAATTAAAACAATCGAGTAAACAAATTTTCCTAATCTTTCTGTTCAAGCGCCATCTAC” it was 2 RPM ratio (pull-down/input).

Source of the values: article PMC12820563, “FoxP3 forms a head-to-head dimer in vivo and stabilizes its multimerization on adjacent microsatellites”.
